Compound activity as filed in PubChem BioAssay.
Sampled rows, rich in hits. Any-hit rate of the full collection: about 3.5%.
GDH-TPI counter-1: inhibits GDH-TPI coupling enzymes, artifact for Mtb FBA screen; GDH-TPI coupled enzyme counterscreen, NADH absorbance; inhibition, % at 4.8 µM; actives 1.2% (n = 360,000); AID 588335; in the data active = inhibition above about 30%;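 note: 0% = DMSO wells and 100% = wells lacking the enzyme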
UGM FP inh: inhibitors of M. tuberculosis UDP-galactopyranose mutase; P9WIQ1; purified UGM, fluorescence polarization probe displacement; inhibition, % at 10 µM; actives 0.06% (n = 320,000); in the data active = inhibition above about 10%, passing the limit was not always enough
Target sequence (P9WIQ1 whole entry, looked up): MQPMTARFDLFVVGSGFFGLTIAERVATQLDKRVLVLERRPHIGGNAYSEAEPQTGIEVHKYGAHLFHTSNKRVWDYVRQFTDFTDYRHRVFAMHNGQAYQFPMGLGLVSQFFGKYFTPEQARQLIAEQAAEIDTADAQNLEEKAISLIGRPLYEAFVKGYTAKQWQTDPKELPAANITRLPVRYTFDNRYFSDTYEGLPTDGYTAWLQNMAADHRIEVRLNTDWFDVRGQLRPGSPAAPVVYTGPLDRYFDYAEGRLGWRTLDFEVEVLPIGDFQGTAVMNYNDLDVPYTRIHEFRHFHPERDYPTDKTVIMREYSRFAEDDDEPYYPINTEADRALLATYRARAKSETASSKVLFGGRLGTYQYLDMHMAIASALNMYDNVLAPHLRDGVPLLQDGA
FBA Mtb inh: Mtb fructose-bisphosphate aldolase inhibition; P9WQA3; purified M. tuberculosis FBA, fluorescence read-out; inhibition, % at 1 µM; actives 2.3% (n = 360,000);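 note: 0% = vehicle and 100% = reference inhibitor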
Rv3671c inh: inhibits the M. tuberculosis serine protease Rv3671c. P9WHR9. inhibition, % at 5.96 µM. actives 0.048% (n = 320,000). AID 2606; in the data active = inhibition above about 38%;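 note: extracellular domain of Rv3671c used as enzyme; 0% = enzyme with DMSO and 100% = no enzyme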
Mtb FBA inh conf: Mtb FBA inhibition, confirmed. shares compounds with FBA Mtb inh. purified M. tuberculosis FBA, fluorescence read-out. inhibition, % at 1 µM. actives 78% (n = 5,600). AID 651616;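 note: 0% = vehicle wells and 100% = reference inhibitor wells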
GDH-TPI counter-2: counter-screen for M. tuberculosis FBA inhibitors: GDH-TPI coupled enzyme inhibition. shares compounds with FBA Mtb inh. GDH-TPI coupled enzyme counterscreen, fluorescence. inhibition, % at 1 µM. actives 81% (n = 5,600). AID 652141; in the data active = inhibition above about 10%
* = called active by the depositor; ? = inconclusive; . = not tested or not shown; + = active, no number. Cut-off read from the data, not from the text of the source, unless noted: active = inhibition above about 27%; inactive = the rest.

SMILES	GDH-TPI counter-1	UGM FP inh	FBA Mtb inh	Rv3671c inh	Mtb FBA inh conf	GDH-TPI counter-2
NC(N)=N/N=C/c1ccc(N(c2ccccc2)c2ccccc2)cc1	8.1	-0.2	104.5*	18.4	70.9*	48.7*
Cc1[nH]n(-c2ccc([N+](=O)[O-])cc2)c(=O)c1C=NCCN1CCN(C(=O)c2ccc(F)cc2)CC1	-6.8	-0.6	4.7	-1.5	.	.
CC(C)N1CCc2c(sc(NC(=O)c3ccc4ccccc4c3)c2C(N)=O)C1	9.6	-5.0	1.3	-9.7	.	.
CCN(CC)c1ccc2cc(-c3nnc(-c4ccccc4)o3)c(=O)oc2c1	-3.9	?	33.6*	-2.9	145.8*	104.7*
O=C(NCCC1=CCCCC1)c1ccc(Cl)cc1	.	-0.4	.	-7.3	.	.
Cc1cccc(NC(=O)CN(C)C(=O)Cc2ccc(-c3ccccc3)cc2)c1C	2.6	.	-1.4	.	.	.
CCCCN1C2CCCC1CC(NC(=O)c1cccc(Cl)c1)C2 (configuration not stated)	10.4	-2.9	2.0	-1.6	.	.
CCc1cc(=O)oc2cc(OCC=C(C)C)ccc12	4.4	0.6	35.9*	-4.2	35.0*	30.5*
COc1ccc(CNC(=O)COc2cc3c(c4oc(=O)cc(C)c24)CCC(C)(C)O3)cc1	21.6	5.0	43.3*	-9.7	+	170.9*
COc1ccc2c(CC(=O)N[C@@H](Cc3ccccc3)C(=O)O)cc(=O)oc2c1	17.6	-0.9	100.9*	-5.6	99.9*	86.2*
O=C(NCC(c1ccco1)N1CCCCC1)c1cccc(S(=O)(=O)Nc2ccc(F)cc2)c1 (configuration not stated)	-2.1	.	2.2	.	.	.
O=C(COc1ccc2c3c(c(=O)oc2c1)CCC3)Nc1ccc(CN2CCOCC2)cc1	18.8	-2.0	7.0	-2.2	.	.
CCOC(=O)c1c(-c2ccc(Cl)cc2)cn2ccccc12	24.1	-2.1	63.7*	-2.1	+	171.8*
Cc1cnc(NC(=O)Nc2ccccc2)c(C)n1	9.0	0.4	58.6*	2.1	-4.7	-3.2
O=C(Nc1ccccc1)c1ccccc1N=Cc1cccc(O)c1	7.5	2.9	41.2*	7.0	51.4*	39.8*
[O-][N+](=C(c1ccccc1)c1ccccc1)c1ccccc1	0.8	.	-0.3	.	.	.
CC(OC(=O)c1ccccc1NCc1ccco1)C(=O)Nc1ncc(Cl)cc1Cl (configuration not stated)	-4.8	1.3	56.8*	-1.9	9.0	-6.6
COc1ccc(OC)c(/C=N/NC(=O)CC2C(=O)NN=C2C)c1 (configuration not stated)	15.2	-1.0	68.2*	0.0	41.6*	37.7*
COc1ccccc1OCc1nc(C#N)c(N2CCCC2)o1	2.4	2.6	-0.5	2.4	.	.
Cc1cc(=O)oc2cc(OCC(=O)NCc3ccccn3)ccc12	6.0	-1.3	13.8	-9.6	.	.
Cc1cc(N2CCOCC2)ccc1/C=C1\NC(=O)N(CC(=O)Nc2ccc(F)cc2)C1=O	22.1	4.4	-3.0	2.7	.	.
O=C(c1cc2c(=O)n3ccccc3nc2s1)N1CCN(Cc2ccccc2)CC1	3.0	0.8	105.3*	-4.2	-3.4	-6.4
COc1ccc(C)cc1NC(=O)CN1C(=O)COc2ccc(S(=O)(=O)N3CCC(C)CC3)cc21	-7.7	-0.5	-4.3	-6.6	.	.
CC(NC(=O)C1=CC=CN2CCS(=O)(=O)N=C12)c1ccc(Cl)cc1Cl (configuration not stated)	1.0	.	28.9*	-2.4	125.5*	94.7*
CCCn1c(SCC(=O)N2CCc3ccccc32)n[nH]c1=O	-10.2	-2.2	-0.9	0.5	.	.
SMILES	GDH-TPI counter-1	UGM FP inh	FBA Mtb inh	Rv3671c inh	Mtb FBA inh conf	GDH-TPI counter-2
CCOc1ccc(/C(O)=C2\C(=O)C(=O)N(c3ccccn3)C2c2ccccc2F)c(C)c1 (configuration not stated)	9.7	.	-2.7	.	.	.
Cc1cc(=O)oc2cc(OCCSc3nnc(-c4ccccc4)o3)ccc12	9.3	-1.7	15.1	0.8	.	.
Cc1cc(=O)oc2c(C)c(OCC(=O)NC3CC(C)(C)NC(C)(C)C3)ccc12	10.4	-4.4	18.0	1.0	.	.
CCCC1C2CN(C(C)C)CC=C2C(C#N)=C(N)C1(C#N)C#N (configuration not stated)	15.7	13.3*	45.8*	8.2	25.9	28.6*
COc1ccc(C(=O)N2CCN(c3nc4cc(C)cc(C)c4cc3C#N)CC2)cc1	-0.9	.	11.3	.	.	.
CCN1CCN(C(=O)COc2ccc3c(c2)C(=O)CC2(CCN(C(C)=O)CC2)O3)CC1	-6.4	-0.2	33.0*	7.2	60.9*	56.2*
